Measurements taken from PubChem BioAssay AID686979 (National Center for Advancing Translational Sciences (NCATS), 2013).
The campaign covered roughly 420,000 compounds. About 50,000 (12%) were called active. Inconclusive results (about 26%) are left out. Calls come from the whole dose curve; as a rule, active = well fitted inhibition curve with a large enough effect; inconclusive = small, poorly fitted or top-dose-only effect; inactive = flat fitted curve, though single readings scatter. The full list was thinned out, with actives kept by preference.

Assay: qHTS for Inhibitors of human tyrosyl-DNA phosphodiesterase 1 (TDP1): qHTS in cells in presence of CPT; note: nearly all actives have a fitted effect of over 55% in size
Details: chicken DT40 Tdp1-/-;hTDP1 cells + 20 nM CPT, ATP luminescence, 48 h; series mostly up to 46.2 µM; activity change, negative = growth inhibition: at the top concentration
Summary of the method: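 Cell growth measured by CellTiter-Glo luminescence after a minimum 48 h, 37 C compound exposure with 20 nM CPT in Tdp1-knockout DT40 cells stably expressing hTDP1, seeded 400/well; qHTS titration format.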
% is set by controls: 0 for no effect and ±100 for the full control effect; potency is the fitted concentration of half-maximal effect.

Structure (SMILES)	activity change, negative = growth inhibition	Potency
Cc1ccc(OCc2nc3ccccc3n2C)cc1	-29.2% (inactive)	–
O=C1CSc2ccc(S(=O)(=O)NCc3ccccc3)cc2N1	-22.4% (inactive)	–
Cc1ccc2oc(=O)ccc2c1	13.3% (inactive)	–
COc1ccc(CCNC(=O)C(=O)NCC2OCCN2S(=O)(=O)c2cccs2)cc1OC (stereo not drawn)	-2.17% (inactive)	–
COc1cc(OC)cc(-c2nc3ccccc3c(=O)n2NC(=O)c2cccnc2Cl)c1	17.5% (inactive)	–
COc1ccc(CNS(=O)(=O)c2ccc(-c3cnc(C4CC4)o3)cc2)cc1	–	14.6 µM (active)
Cc1nc2ccccn2c(=O)c1NC(=O)c1ccc(Br)o1	-3.61% (inactive)	–
Cc1cc(O)c(C2(O)C(=O)Nc3ccccc32)cc1C (stereo not drawn)	5.24% (inactive)	–
CN1CCN(c2ccc(CNS(=O)(=O)c3cccc(F)c3)cc2)CC1	-2.6% (inactive)	–
Cc1ccc2nc3n(c(=O)c2c1)CCC3	-18.1% (inactive)	–
Cc1ccc(Nc2nc(N3CCOCC3)nc(N3CCOCC3)n2)cc1Cl	–	23.1 µM (active)
Cc1ccc(-c2nnc(SCc3ccccc3C)o2)cc1	-2.32% (inactive)	–
CN(C(=O)COC(=O)c1cc(-c2ccco2)nc2ccccc12)C1CCS(=O)(=O)C1 (stereo not drawn)	-5.97% (inactive)	–
CC(C)C(=O)Nc1oc(-c2ccccc2)cc1C#N	11.7% (inactive)	–
CCN(CC)CCNC(=O)CN1N=C(c2ccc(OC)cc2)CCC1=O	6.9% (inactive)	–
Cc1nn(Cc2ccccc2)c(C)c1CNC(=O)c1ccc(F)c(S(=O)(=O)N2CCOCC2)c1	-13.2% (inactive)	–
COc1ccc(CCC(C)N2CCc3ccccc3C2)cc1 (stereo not drawn)	-12.5% (inactive)	–
O=C(NNC(=S)NC(=O)c1cn(-c2ccccc2)nc1-c1ccccc1)c1ccncc1	–	14.6 µM (active)
O=C(c1cc2cc(F)ccc2[nH]1)N1CCN(c2ccc(F)cc2)CC1	-15% (inactive)	–
COc1ccc(CN2CCc3nc(Nc4ccccc4)ncc3C2)c(OC)c1OC	–	16.4 µM (active)
CC[C@@]1(C(=O)OC)N[C@H](CN(C)C(C)=O)[C@@H]2C(=O)N(C)C(=O)[C@@H]21	-0.511% (inactive)	–
Cc1oc2ccc(O)c(CN3CCOCC3)c2c1C(=O)Nc1cccc(Cl)c1C	–	11.6 µM (active)
Cc1cc(C(=O)COC(=O)C2CC2)c(C)n1-c1ccc(F)cc1	-3.09% (inactive)	–

Structure (SMILES)	activity change, negative = growth inhibition	Potency
CCOC(=O)c1c(/N=C/c2cc(C)ccc2O)sc2c1CCC2	11.4% (inactive)	–
CCOc1ccc(N2CC(C(=O)NCc3ccccn3)CC2=O)cc1 (stereo not drawn)	-18.4% (inactive)	–
CCCOc1ccc(F)cc1-c1cc(C(=O)Nc2ccc(F)c(Cl)c2)[nH]n1	–	14.6 µM (active)
Cc1ccc(CNS(=O)(=O)c2ccc(-c3cc(C(F)(F)F)on3)s2)cc1	-20.9% (inactive)	–
O=C(C[C@H]1CC[C@H]2[C@@H](COC[C@H](O)CN2C(=O)c2ccccn2)O1)N1CCN(c2ccccc2)CC1	-15.1% (inactive)	–
CCOC(=O)N1CCc2c(sc3c2c(=O)n(Cc2ccccc2)c(=O)n3CC(=O)Nc2cccc(C)c2)C1	-5.93% (inactive)	–
c1ccc(Nc2nc(N3CCOCC3)c3ccccc3n2)cc1	–	20.6 µM (active)
N=C1c2ccccc2-c2ccccc21	-0.123% (inactive)	–
COc1c(F)c(F)c(-c2csc(N)n2)c(F)c1F	-0.225% (inactive)	–
N#CCCN(C(=O)COC(=O)C1CCN(c2ccc(C(F)(F)F)cn2)CC1)c1ccc(F)cc1	-17.8% (inactive)	–
Cc1cccc(C(=O)Nc2ccc3c(c2)C(=O)N(CC(C)C)C3=O)c1	-28.1% (inactive)	–
CC[C@@H](C)[C@H](NC(=O)CCc1c(C)c2cc3c4c(oc3c(C)c2oc1=O)CCCC4)C(=O)O	-12.7% (inactive)	–
Cc1ccc(OCCCC(=O)Nc2ccc(S(=O)(=O)Nc3cc(C)nc(C)n3)cc2)cc1	-3.04% (inactive)	–
Cc1nnc(SC(C(=O)c2ccccc2)c2ccccc2)[nH]c1=O (stereo not drawn)	-0.428% (inactive)	–
CCOC(=O)C(=Cc1ccccc1)C(=O)c1ccccc1	–	18.4 µM (active)
C/C(=N\NC(N)=S)c1cccnc1	-1.16% (inactive)	–
O=c1oc(-c2ccco2)nc2sc3c(c12)CCCCC3	-6.64% (inactive)	–
COc1ccc(CCNC(=O)c2ccccc2-c2ccccc2C(=O)O)cc1OC	31.5% (inactive)	–
Cc1ccc(N(C(=O)c2snc(C(N)=O)c2N)C(C(=O)NCC2CCCO2)c2c[nH]c3ccccc23)cc1 (stereo not drawn)	–	4.61 µM (active)
COc1ccc(CN2C(=O)C(CC(=O)NC3CCCCC3)CC(C(=O)N3CCOCC3)=C2C)cc1 (stereo not drawn)	-10.3% (inactive)	–
O=C(Cc1cccs1)Nc1ccc([N+](=O)[O-])cc1	-28.9% (inactive)	–
Cc1ccccc1NC(=O)Cn1c(=O)n(CCCCC(=O)NCc2ccccc2Cl)c(=O)c2ccccc21	-29.1% (inactive)	–
O=C(CCn1nnc2ccccc2c1=O)N[C@@H](Cc1c[nH]c2ccccc12)C(=O)O	14.2% (inactive)	–

Structure (SMILES)	activity change, negative = growth inhibition	Potency
COc1ccc(N2CCN(C(=S)Nc3ccc(S(N)(=O)=O)cc3)CC2)cc1	-27.4% (inactive)	–
N/C(=N\OC(=O)CCCC(=O)O)c1ncc(C(F)(F)F)cc1Cl	-7.67% (inactive)	–
COc1ccc(OC)c(-n2cc3c(=O)n(C)c(=O)n(C)c3c2)c1	–	16.4 µM (active)
CCn1nc(C(=O)NNS(=O)(=O)c2cc(/C=C/C(=O)O)cc(OC)c2OC)c2ccccc2c1=O	4.44% (inactive)	–
CCN(CC)C(=O)CS(=O)CC(=O)Nc1cc(OCCOC)c(Cl)cc1Cl (stereo not drawn)	-0.33% (inactive)	–
O=C(Cn1nnc(-c2ccccc2)n1)NCc1ccc2c(c1)OCO2	-13.6% (inactive)	–
COc1ccc(NC(=O)CCN2CCCC2)c(OC)c1	-15.2% (inactive)	–
CCOC(=O)c1[nH]ncc1CN1CCCC(C(=O)c2ccc(OC)cc2C)C1 (stereo not drawn)	–	inactive
CC(=O)N[C@@H](C)C(=O)N1CCC(n2nccc2NC(=O)CCCc2ccccc2)CC1	7.97% (inactive)	–
Cc1ccc(S(=O)(=O)N2CCOCC2)cc1C(=O)NC(=S)N(Cc1ccccc1)C(C)C	6.11% (inactive)	–
CCOC(=O)N1CCN(C(=S)Nc2ccc(C)cc2C)CC1	-11.4% (inactive)	–
Brc1ccc(CN2CC[C@H]3C=CCc4cccc(c43)C2)cc1	–	14.1 µM (active)
NS(=O)(=O)c1ccc(CCNC(=O)CN2C(=O)c3ccccc3S2(=O)=O)cc1	-9.69% (inactive)	–
O=C1CSC(=S)N1c1ccc(Cl)c(Cl)c1	-13.3% (inactive)	–
COc1ccc(NC(=O)Cn2ncn3c(cc4ccccc43)c2=O)c(OC)c1OC	18.6% (inactive)	–
CCN(c1ccccc1)S(=O)(=O)c1cccc(C(=O)NCc2ccccc2CN2CCOCC2)c1	–	20.6 µM (active)
CC(=O)CC[C@@H](C)O[C@@H]1OC(C)[C@H](O)CC1O (stereo partly drawn)	9.15% (inactive)	–
Cc1ccc(-n2ncc3c(N4CCC(C(N)=O)CC4)ncnc32)cc1	-0.778% (inactive)	–
O=C(NN=Cc1ccccc1O)NN=Cc1ccccc1O	–	4.11 µM (active)
O=C(/C(=C/c1cccc(Cl)c1)c1nc2ccccc2[nH]1)c1ccccc1	–	16.4 µM (active)
COc1cccc(NC(=S)N(Cc2ccc(C)cc2)Cc2ccccn2)c1	-11.2% (inactive)	–
COc1ccc(-c2ocnc2C(=O)Nc2ccc3c(c2)CCC3)cc1	-19.1% (inactive)	–
